From PubChem BioAssay (Tox21)
Results filed as inconclusive are left out. Activity calls are given as the source filed them. Unless noted, the call rests on the fitted dose curve; in most records, active means well fitted curve in the direction sought with a large enough effect in the repeat runs; inconclusive means weak or mixed curves; inactive means no such curve, though single readings can be large; an effect the other way counts as inactive or inconclusive.

Tests used:
[1] = qHTS assay to identify small molecule agonists of the vitamin D receptor (VDR) signaling pathway - cell viability counter screen (AID 743224); further: series mostly up to about 63 µM; on the % scale 0 is the no-effect control and ±100 the full control effect; nearly all actives have a fitted effect of over 50% in size
Procedure, shortened: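 Viability is measured in the same wells as the VDR-bla reporter assay: after 16 h compound treatment and 2 h substrate loading, CellTiter-Glo is added and luminescence read 30 min later.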

[2] = qHTS assay to identify small molecule antagonists of the vitamin D receptor (VDR) signaling pathway - cell viability counter screen (AID 743225); further: on the % scale 0 is the no-effect control and ±100 the full control effect; nearly all actives have a fitted effect of over 50% in size
Procedure, shortened: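 HEK293T VDR-bla; cpd + 1a,25-(OH)2D3 3 nM final, 16 h 37C/5% CO2; B/G FRET substrate 2 h RT; then CellTiter-Glo 30 min RT, luminescence.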

[3] = qHTS assay to identify small molecule agonists of the NFkB signaling pathway (AID 1159509; active means well fitted curve in the direction sought with a large enough effect in the signal ratio in the repeat runs, not every such curve was filed as active; the % refers to the signal ratio; further: series mostly up to about 61 µM; on the % scale 0 is the no-effect control and ±100 the full control effect)
Procedure, shortened: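 ME-180 NFkB-bla, 2,000 cells/well, overnight plating; cpd pinned in DMSO, 5 h 37 C; B/G FRET substrate 1.5 h RT; ex 405, em 460/530 nm.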

[4] = qHTS assay to identify small molecule agonists of the NFkB signaling pathway - cell viability counter screen (AID 1159515; calls by dose curve; further: series mostly up to about 61 µM; on the % scale 0 is the no-effect control and ±100 the full control effect; nearly all actives have a fitted effect of over 55% in size)
Procedure, shortened: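 Multiplexed viability readout: after the 5 hr compound exposure and 1.5 hr FRET substrate step, CellTiter-Glo reagent went into the same NFkB-bla ME-180 wells; ATP luminescence was measured after 30 min at room temperature.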

[5] = qHTS assay to identify small molecule agonists of the endoplasmic reticulum stress response signaling pathway (AID 1159516; active means well fitted activation curve with a large enough effect in the signal ratio in the repeat runs, not every such curve was filed as active; the % refers to the signal ratio; further: on the % scale 0 is the no-effect control and ±100 the full control effect)
Procedure, shortened: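 Tox21 10K library screened in quantitative HTS format on ESRE-bla HeLa cells, a beta-lactamase reporter under ER stress response element control; 5 hr treatment, FRET read.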

[6] = qHTS assay to identify small molecule agonists of the endoplasmic reticulum stress response signaling pathway - cell viability counter screen (AID 1159517; calls by dose curve; further: series mostly up to about 61 µM; on the % scale 0 is the no-effect control and ±100 the full control effect; nearly all actives have a fitted effect of over 50% in size)
Procedure, shortened: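 CellTiter-Glo was added to wells already read for beta-lactamase FRET, and luminescence was recorded 30 min later. Cells: ESRE-bla HeLa, 1,500 per well, compound exposure 5 hr at 37 C.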

[7] = qHTS assay to identify small molecule antagonists of the retinoid-related orphan receptor gamma (ROR-gamma) signaling pathway - cell viability counter screen (AID 1159520); further: on the % scale 0 is the no-effect control and ±100 the full control effect; nearly all actives have a fitted effect of over 50% in size
Procedure, shortened: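 Tet-on ROR gamma CHO cells (1,000/well) were plated 4 hr, given compounds in DMSO for 2 hr at 37 C, then induced with 1 uM final doxycycline for 16 hr. Viability was read as ATP by CellTiter-Glo luminescence after 30 min.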

[8] = qHTS assay to identify small molecule agonists of the AP-1 signaling pathway - cell viability counter screen (AID 1159525; calls by dose curve; further: nearly all actives have a fitted effect of over 55% in size)
Procedure, shortened: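 ME-180 AP-1-bla, 2500 cells/well, Opti-MEM + 0.5% dialyzed FBS; overnight 37 °C; cpd 15-pt titration, 5 h 37 °C; CellTiter-Glo 30 min RT; luminescence read; normalised to TOAB and DMSO controls.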

[9] = qHTS assay to identify small molecule agonists of the AP-1 signaling pathway (AID 1159526; calls by dose curve; further: on the % scale 0 is the no-effect control and ±100 the full control effect)
[10] = biological target: Nuclear receptor ROR-gamma (Homo sapiens) (UniProt P51449); assay: qHTS assay to identify small molecule antagonists of the retinoid-related orphan receptor gamma (ROR-gamma) signaling pathway (AID 1159521)
Procedure, shortened: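 Cells were plated, rested 4 h at 37 C, exposed to compounds for 2 h, then given 1 uM final doxycycline hyclate to induce RORγ expression. After 16 h, ONE-Glo luminescence from the ROR response element reporter was measured.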

CCCCCCOC(=O)CCCCC(=O)OCCCCCC
inactive: Potency [1] | Potency [2] | outcome [3] | outcome [4] | outcome [5] | outcome [6] | outcome [7] | Potency [8] | outcome [9]

NC(=O)c1cn(Cc2c(F)cccc2F)nn1
inactive: Potency [1] | Potency [2] | outcome [3] | outcome [4] | outcome [5] | outcome [6] | outcome [7] | Potency [10] | outcome [9]

CCc1nccnc1CC
inactive: Potency [1] | Potency [2] | outcome [3] | outcome [4] | outcome [5] | outcome [6] | activity, negative = cytotoxicity [7] -7.52% [at 19 µM] | Potency [10] | outcome [9]

CC(C)(O)C(=O)c1ccccc1
inactive: Potency [1] | Potency [2] | outcome [3] | outcome [4] | outcome [5] | outcome [6] | outcome [7] | Potency [10] | outcome [9]

CC(C[N+](C)(C)C)OC(N)=O (centres undefined)
inactive: Potency [1] | Potency [2] | outcome [3] | outcome [4] | outcome [5] | outcome [6] | outcome [7] | Potency [8] | outcome [9]

Nc1nc2c(ncn2COC(CO)CO)c(=O)[nH]1
inactive: Potency [1] | Potency [2] | outcome [3] | outcome [4] | outcome [5] | outcome [6] | outcome [7] | Potency [10] | outcome [9]

N=c1nc(N2CCCCC2)cc(N)n1O
inactive: Potency [1] | Potency [2] | outcome [3] | outcome [4] | outcome [5] | outcome [6] | outcome [7] | Potency [10] | outcome [9]

OCCCC1CCCCC1
inactive: Potency [1] | outcome [3] | outcome [4] | outcome [5] | outcome [6] | outcome [7] | Potency [10] | outcome [9]

NC(=O)c1ccc(N)cc1
inactive: Potency [1] | Potency [2] | outcome [3] | outcome [4] | outcome [5] | outcome [6] | outcome [7] | Potency [10] | outcome [9]

CO/N=C(/C(=O)N[C@@H]1C(=O)N2C(C(=O)OCOC(=O)C(C)(C)C)=C(C)CS[C@H]12)c1csc(N)n1
inactive: Potency [2] | outcome [3] | outcome [4] | outcome [5] | outcome [6] | outcome [7] | Potency [10] | Potency [8] | outcome [9]

O=c1cc(CO)occ1O
inactive: Potency [1] | Potency [2] | outcome [3] | outcome [4] | outcome [5] | outcome [6] | outcome [7] | Potency [8] | outcome [9]

COCCc1ccc(OCC(O)CNC(C)C)cc1 (centres undefined)
inactive: Potency [1] | Potency [2] | outcome [3] | outcome [4] | outcome [5] | outcome [6] | outcome [7] | Potency [8] | outcome [9]

N#Cc1ccc(C2CCCc3cncn32)cc1 (centres undefined)
inactive: Potency [1] | outcome [3] | outcome [4] | outcome [5] | outcome [6] | outcome [7] | Potency [10] | outcome [9]

N[C@H](C(=O)O)c1ccc(O)cc1
inactive: Potency [1] | Potency [2] | outcome [3] | outcome [4] | outcome [5] | outcome [6] | activity, negative = cytotoxicity [7] 3.98% [at 19 µM] | Potency [10] | outcome [9]
